{
  "source": "the supplement of paper PMC12636033",
  "note": "± gives the standard deviation of the averaged measurements. In all, about 33,000 sequences were measured (“E-score (rank enrichment, -0.5 to 0.5)”: median about -0.0028, highest 2% from about 0.23 on). Many of the other results were omitted from the sample, so the highest values are more common in it than they were.",
  "data": [
    {"system": "2Sb-muMax20 (muMax20 with two 1,3-bis(methyl)benzene Cys staples, A13C/A17C and Q88C/A92C, C-terminal Lys)", "test": "PBM 8-mer E-score (E-score (rank enrichment, -0.5 to 0.5)); higher = stronger preferential binding", "protocol": "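Protein binding microarray (universal PBM chip covering all 10-mers in fixed probe flanks) with chemically synthesized human Max(13-93) bHLH-LZ analogs (not full-length Max) bearing noncanonical residues (hArg, Tha, Aib, Nle at 65) and aromatic Cys staples. Read-out per 8-mer (and its reverse complement): E-score (rank-based enrichment, -0.5 to 0.5) and Z-score of median probe intensity.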", "values": [
      {"sequence": "CAGTCCGC", "PBM 8-mer E-score": "-0.188 ± 0.055"},
      {"sequence": "AGGGGTAG", "PBM 8-mer E-score": "0.309 ± 0.059"},
      {"sequence": "TAGCCCCA", "PBM 8-mer E-score": "0.35 ± 0.014"},
      {"sequence": "AACCCCAC", "PBM 8-mer E-score": "0.177 ± 0.082"},
      {"sequence": "ACTAGTAT", "PBM 8-mer E-score": "0.201 ± 0.067"},
      {"sequence": "CAATTGCA", "PBM 8-mer E-score": "0.241 ± 0.03"},
      {"sequence": "CTATGCCA", "PBM 8-mer E-score": "0.0722 ± 0.02"},
      {"sequence": "ACGCCCCA", "PBM 8-mer E-score": "0.287 ± 0.062"},
      {"sequence": "ATACATTG", "PBM 8-mer E-score": "0.17 ± 0.021"},
      {"sequence": "AATAAACA", "PBM 8-mer E-score": "0.195 ± 0.025"},
      {"sequence": "ACGGAAGA", "PBM 8-mer E-score": "-0.0282 ± 0.0086"},
      {"sequence": "CACCCCAA", "PBM 8-mer E-score": "0.292 ± 0.059"},
      {"sequence": "ATATGAAG", "PBM 8-mer E-score": "-0.0272 ± 0.098"},
      {"sequence": "AGTATAAG", "PBM 8-mer E-score": "0.272 ± 0.011"},
      {"sequence": "ACAATACT", "PBM 8-mer E-score": "0.098 ± 0.011"},
      {"sequence": "AAGGCTAC", "PBM 8-mer E-score": "-0.168 ± 0.021"},
      {"sequence": "CGCCTTCC", "PBM 8-mer E-score": "-0.134 ± 0.085"},
      {"sequence": "CGGGAGGC", "PBM 8-mer E-score": "-0.24 ± 0.032"},
      {"sequence": "AGCATAAG", "PBM 8-mer E-score": "0.0893 ± 0.055"},
      {"sequence": "GATGCGAC", "PBM 8-mer E-score": "0.0229 ± 0.095"},
      {"sequence": "AACGTATA", "PBM 8-mer E-score": "0.251 ± 0.032"},
      {"sequence": "AAACTTGC", "PBM 8-mer E-score": "0.254 ± 0.025"},
      {"sequence": "AAATCGAC", "PBM 8-mer E-score": "0.0123 ± 0.035"},
      {"sequence": "AATGCATT", "PBM 8-mer E-score": "0.282 ± 0.018"},
      {"sequence": "AGGGGCCA", "PBM 8-mer E-score": "0.0356 ± 0.053"},
      {"sequence": "TGCGAGCA", "PBM 8-mer E-score": "0.146 ± 0.052"},
      {"sequence": "AATAATGC", "PBM 8-mer E-score": "0.213 ± 0.083"},
      {"sequence": "GCACACAA", "PBM 8-mer E-score": "0.233 ± 0.012"},
      {"sequence": "AAACGAAT", "PBM 8-mer E-score": "0.0979 ± 0.067"},
      {"sequence": "AGTCTAAT", "PBM 8-mer E-score": "0.0498 ± 0.0033"},
      {"sequence": "ACCCACGC", "PBM 8-mer E-score": "0.0613 ± 0.043"},
      {"sequence": "AGACCCCC", "PBM 8-mer E-score": "-0.382 ± 0.044"},
      {"sequence": "CCCGCCCC", "PBM 8-mer E-score": "0.241 ± 0.1"},
      {"sequence": "TCACGTAA", "PBM 8-mer E-score": "-0.031 ± 0.021"},
      {"sequence": "ACTTGCGG", "PBM 8-mer E-score": "-0.169 ± 0.047"},
      {"sequence": "CAGTTCAG", "PBM 8-mer E-score": "0.0182 ± 0.11"},
      {"sequence": "CATATCCG", "PBM 8-mer E-score": "0.0256 ± 0.071"},
      {"sequence": "CCTATAGC", "PBM 8-mer E-score": "0.264 ± 0.036"},
      {"sequence": "GCAGCCAA", "PBM 8-mer E-score": "-0.0475 ± 0.046"},
      {"sequence": "TGCATGCA", "PBM 8-mer E-score": "0.132 ± 0.01"},
      {"sequence": "AGCCCACA", "PBM 8-mer E-score": "0.2403 ± 0.0014"},
      {"sequence": "GAAGTTGC", "PBM 8-mer E-score": "-0.202 ± 0.021"},
      {"sequence": "AACTTTGT", "PBM 8-mer E-score": "0.12 ± 0.0076"},
      {"sequence": "ATCTACTG", "PBM 8-mer E-score": "-0.00445 ± 0.014"},
      {"sequence": "CTATTAGA", "PBM 8-mer E-score": "-0.0815 ± 0.044"},
      {"sequence": "CAAACTGG", "PBM 8-mer E-score": "-0.0119 ± 0.034"},
      {"sequence": "AAAGGTTA", "PBM 8-mer E-score": "0.0976 ± 0.032"},
      {"sequence": "GAACCACC", "PBM 8-mer E-score": "-0.0303 ± 0.047"},
      {"sequence": "AGCGTCGG", "PBM 8-mer E-score": "-0.117 ± 0.08"},
      {"sequence": "GGACGTGA", "PBM 8-mer E-score": "-0.108 ± 0.045"},
      {"sequence": "ATATTTTA", "PBM 8-mer E-score": "0.238 ± 0.0056"},
      {"sequence": "ATGTCGCG", "PBM 8-mer E-score": "-0.163 ± 0.042"},
      {"sequence": "AATCCGCA", "PBM 8-mer E-score": "-0.0479 ± 0.02"},
      {"sequence": "TGAGACAA", "PBM 8-mer E-score": "0.109 ± 0.058"},
      {"sequence": "ACTTCATA", "PBM 8-mer E-score": "0.0718 ± 0.0033"},
      {"sequence": "AAATTGGG", "PBM 8-mer E-score": "0.211 ± 0.011"},
      {"sequence": "CCACGGTA", "PBM 8-mer E-score": "-0.185 ± 0.042"},
      {"sequence": "GCCCACCA", "PBM 8-mer E-score": "0.12 ± 0.024"},
      {"sequence": "GCGGCGAC", "PBM 8-mer E-score": "-0.148 ± 0.0016"},
      {"sequence": "ACGTTTAG", "PBM 8-mer E-score": "0.0678 ± 0.079"},
      {"sequence": "GCATTATA", "PBM 8-mer E-score": "0.14 ± 0.041"},
      {"sequence": "ACCCACCA", "PBM 8-mer E-score": "0.274 ± 0.027"},
      {"sequence": "AAAATCAG", "PBM 8-mer E-score": "-0.00194 ± 0.044"},
      {"sequence": "GTTAACTA", "PBM 8-mer E-score": "0.207 ± 0.1"},
      {"sequence": "CCATGGGA", "PBM 8-mer E-score": "0.123 ± 0.019"},
      {"sequence": "CAGCAGGC", "PBM 8-mer E-score": "-0.139 ± 0.04"},
      {"sequence": "ATGGCCGC", "PBM 8-mer E-score": "-0.0812 ± 0.007"},
      {"sequence": "TGCGCGAA", "PBM 8-mer E-score": "0.146 ± 0.011"},
      {"sequence": "CCACGTGG", "PBM 8-mer E-score": "0.46 ± 0.0066"},
      {"sequence": "ACTTTATC", "PBM 8-mer E-score": "0.00955 ± 0.014"},
      {"sequence": "ACGAGACG", "PBM 8-mer E-score": "0.0104 ± 0.13"},
      {"sequence": "ACAGATTA", "PBM 8-mer E-score": "-0.0104 ± 0.027"},
      {"sequence": "ACGTGTTA", "PBM 8-mer E-score": "0.269 ± 0.0048"},
      {"sequence": "AATGTGGG", "PBM 8-mer E-score": "0.248 ± 0.054"},
      {"sequence": "AAAGTTAT", "PBM 8-mer E-score": "0.0271 ± 0.025"},
      {"sequence": "AGTATTAC", "PBM 8-mer E-score": "0.236 ± 0.075"},
      {"sequence": "CCGGCCCC", "PBM 8-mer E-score": "-0.0874 ± 0.098"},
      {"sequence": "TAAACTAA", "PBM 8-mer E-score": "0.233 ± 0.028"},
      {"sequence": "AAGGTCCT", "PBM 8-mer E-score": "-0.112 ± 0.078"},
      {"sequence": "CTAACCGC", "PBM 8-mer E-score": "-0.0848 ± 0.018"},
      {"sequence": "ATTACAAC", "PBM 8-mer E-score": "0.1 ± 0.033"},
      {"sequence": "CTAATCCA", "PBM 8-mer E-score": "0.0132 ± 0.01"},
      {"sequence": "CCCCGTAG", "PBM 8-mer E-score": "-0.0497 ± 0.00093"},
      {"sequence": "CTATATAC", "PBM 8-mer E-score": "0.214 ± 0.027"},
      {"sequence": "AAGCACAC", "PBM 8-mer E-score": "0.0724 ± 0.00084"},
      {"sequence": "GCCGCCAC", "PBM 8-mer E-score": "-0.229 ± 0.042"},
      {"sequence": "GCACGCAA", "PBM 8-mer E-score": "-0.108 ± 0.043"},
      {"sequence": "TAACACAA", "PBM 8-mer E-score": "0.232 ± 0.058"},
      {"sequence": "AACGTGTA", "PBM 8-mer E-score": "0.0661 ± 0.014"},
      {"sequence": "GACTGCCA", "PBM 8-mer E-score": "-0.0667 ± 0.023"},
      {"sequence": "AACCCGCC", "PBM 8-mer E-score": "0.123 ± 0.0032"},
      {"sequence": "ACATAACA", "PBM 8-mer E-score": "0.107 ± 0.034"},
      {"sequence": "AGCTGCCT", "PBM 8-mer E-score": "-0.1104 ± 0.00073"},
      {"sequence": "ATAAACAA", "PBM 8-mer E-score": "0.157 ± 0.019"},
      {"sequence": "AAGACCCA", "PBM 8-mer E-score": "0.042 ± 0.021"},
      {"sequence": "ATTAATAA", "PBM 8-mer E-score": "0.177 ± 0.038"},
      {"sequence": "AGGGTGGG", "PBM 8-mer E-score": "0.266 ± 0.032"},
      {"sequence": "ACCTCGAC", "PBM 8-mer E-score": "-0.178 ± 0.084"},
      {"sequence": "CGGCCCCG", "PBM 8-mer E-score": "-0.0779 ± 0.064"},
      {"sequence": "GTATTAGA", "PBM 8-mer E-score": "0.201 ± 0.063"},
      {"sequence": "GACAATGC", "PBM 8-mer E-score": "0.0134 ± 0.02"},
      {"sequence": "TGACACAA", "PBM 8-mer E-score": "0.239 ± 0.0028"},
      {"sequence": "CAAGCGCC", "PBM 8-mer E-score": "-0.226 ± 0.091"},
      {"sequence": "AATGATAA", "PBM 8-mer E-score": "0.0436 ± 0.05"},
      {"sequence": "GTACGTTA", "PBM 8-mer E-score": "0.0622 ± 0.061"},
      {"sequence": "TTACAAAA", "PBM 8-mer E-score": "0.181 ± 0.03"},
      {"sequence": "AAGAATCG", "PBM 8-mer E-score": "0.202 ± 0.011"},
      {"sequence": "AAACACAA", "PBM 8-mer E-score": "0.153 ± 0.0061"},
      {"sequence": "GATGAATA", "PBM 8-mer E-score": "0.246 ± 0.059"},
      {"sequence": "ATGCCATG", "PBM 8-mer E-score": "0.026 ± 0.072"}
    ]}
  ]
}
